The full data set covers some 8,800 targets. This sample favours those with a hit. About 0.5% of all pairs of compound and target were hits.
Each target was assayed with O=C1NC(=O)C(c2cnc3ccccn23)=C1c1cn2c3c(cc(F)cc13)CN(C(=O)N1CCCCC1)CC2 (assay: log2 fold change, soluble protein after heating vs DMSO (PISA); higher = thermal stabilisation; K562 lysate, 10 uM; active = over 0.2 and 3.5 SD of the protein, either way, in both replicates (recomputed)).
Procedure, shortened: (§1)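 The values are log-two fold changes in thermal stability compared with solvent controls and come from duplicates. They were obtained by TMTpro 16plex LC-MS/MS, with channel sums equalised, on the supernatant after 21,000xg for 90 min. That supernatant came from crude K562 extract at 1 mg/mL protein treated with 10 μM compound for 30 min, heated for 3 min across 48°C-58°C, pooled and brought to 0.5% NP-40 at 4°C.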

UniProt Q9Y6I4, sequence (Q9Y6I4 whole entry, looked up): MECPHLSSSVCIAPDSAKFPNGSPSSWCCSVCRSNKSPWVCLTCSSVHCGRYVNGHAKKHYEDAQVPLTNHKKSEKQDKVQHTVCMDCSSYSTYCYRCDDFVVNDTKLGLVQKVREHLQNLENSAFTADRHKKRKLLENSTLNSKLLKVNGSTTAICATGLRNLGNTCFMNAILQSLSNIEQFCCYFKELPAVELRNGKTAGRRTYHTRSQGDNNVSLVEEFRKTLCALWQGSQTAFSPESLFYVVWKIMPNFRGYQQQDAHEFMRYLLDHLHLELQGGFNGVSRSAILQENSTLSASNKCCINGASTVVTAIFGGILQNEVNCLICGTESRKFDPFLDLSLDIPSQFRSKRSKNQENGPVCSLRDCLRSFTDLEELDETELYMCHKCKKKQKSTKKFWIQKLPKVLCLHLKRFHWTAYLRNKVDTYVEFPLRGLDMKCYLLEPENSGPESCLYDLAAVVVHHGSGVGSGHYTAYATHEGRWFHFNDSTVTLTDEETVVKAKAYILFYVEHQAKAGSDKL
UniProt Q9UKW4, sequence (Q9UKW4 whole entry, looked up): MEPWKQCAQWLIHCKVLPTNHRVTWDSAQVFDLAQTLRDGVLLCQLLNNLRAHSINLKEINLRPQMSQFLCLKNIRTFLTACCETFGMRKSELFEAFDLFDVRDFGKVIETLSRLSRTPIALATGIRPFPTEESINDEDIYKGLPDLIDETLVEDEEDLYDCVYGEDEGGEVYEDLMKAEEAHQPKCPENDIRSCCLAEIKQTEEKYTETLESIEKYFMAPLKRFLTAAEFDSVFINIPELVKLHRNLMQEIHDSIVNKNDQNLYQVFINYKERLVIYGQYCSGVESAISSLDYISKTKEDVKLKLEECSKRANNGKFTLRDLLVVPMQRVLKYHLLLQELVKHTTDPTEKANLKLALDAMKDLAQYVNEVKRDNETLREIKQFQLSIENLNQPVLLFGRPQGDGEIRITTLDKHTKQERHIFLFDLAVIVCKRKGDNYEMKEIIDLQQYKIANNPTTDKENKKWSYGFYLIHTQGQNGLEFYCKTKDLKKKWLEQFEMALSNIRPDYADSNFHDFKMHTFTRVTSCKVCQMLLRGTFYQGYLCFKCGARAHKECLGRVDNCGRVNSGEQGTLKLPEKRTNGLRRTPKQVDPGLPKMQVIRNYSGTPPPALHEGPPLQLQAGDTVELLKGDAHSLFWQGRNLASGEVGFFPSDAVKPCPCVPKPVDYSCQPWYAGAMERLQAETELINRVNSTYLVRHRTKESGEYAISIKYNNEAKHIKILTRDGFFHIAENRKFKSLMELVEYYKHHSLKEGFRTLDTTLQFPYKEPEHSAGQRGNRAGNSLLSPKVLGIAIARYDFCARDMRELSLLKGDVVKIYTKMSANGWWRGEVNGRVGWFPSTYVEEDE
UniProt Q5SVZ6, sequence (Q5SVZ6 whole entry, looked up): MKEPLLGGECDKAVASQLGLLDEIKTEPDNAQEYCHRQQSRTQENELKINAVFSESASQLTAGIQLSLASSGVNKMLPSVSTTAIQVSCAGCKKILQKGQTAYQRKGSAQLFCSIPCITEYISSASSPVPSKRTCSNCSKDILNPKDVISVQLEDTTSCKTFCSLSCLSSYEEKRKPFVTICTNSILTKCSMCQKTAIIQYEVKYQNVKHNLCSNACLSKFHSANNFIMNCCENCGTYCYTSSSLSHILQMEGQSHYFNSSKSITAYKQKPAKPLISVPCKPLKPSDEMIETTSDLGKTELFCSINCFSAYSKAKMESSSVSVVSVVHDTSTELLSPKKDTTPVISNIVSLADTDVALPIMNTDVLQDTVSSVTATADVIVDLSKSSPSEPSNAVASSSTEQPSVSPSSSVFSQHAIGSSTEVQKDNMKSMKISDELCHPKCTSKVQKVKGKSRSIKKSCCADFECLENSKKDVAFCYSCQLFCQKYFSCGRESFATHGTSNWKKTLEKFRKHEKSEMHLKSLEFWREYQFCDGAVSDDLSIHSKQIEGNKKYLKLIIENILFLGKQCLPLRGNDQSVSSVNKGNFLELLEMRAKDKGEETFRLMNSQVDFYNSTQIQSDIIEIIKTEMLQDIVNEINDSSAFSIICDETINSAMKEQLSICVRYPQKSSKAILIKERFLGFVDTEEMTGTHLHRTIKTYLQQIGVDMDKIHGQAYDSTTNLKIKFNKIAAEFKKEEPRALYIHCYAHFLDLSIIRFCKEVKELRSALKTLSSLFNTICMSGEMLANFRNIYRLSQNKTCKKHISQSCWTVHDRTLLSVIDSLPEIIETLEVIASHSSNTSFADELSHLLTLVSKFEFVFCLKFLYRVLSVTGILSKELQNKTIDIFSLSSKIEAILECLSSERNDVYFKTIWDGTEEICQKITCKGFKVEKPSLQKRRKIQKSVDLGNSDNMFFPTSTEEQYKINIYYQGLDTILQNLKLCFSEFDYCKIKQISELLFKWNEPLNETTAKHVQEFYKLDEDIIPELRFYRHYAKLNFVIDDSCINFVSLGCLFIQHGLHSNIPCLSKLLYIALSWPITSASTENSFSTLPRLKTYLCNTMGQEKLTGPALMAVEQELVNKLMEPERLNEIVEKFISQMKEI
UniProt Q9UNX4, sequence (Q9UNX4 whole entry, looked up): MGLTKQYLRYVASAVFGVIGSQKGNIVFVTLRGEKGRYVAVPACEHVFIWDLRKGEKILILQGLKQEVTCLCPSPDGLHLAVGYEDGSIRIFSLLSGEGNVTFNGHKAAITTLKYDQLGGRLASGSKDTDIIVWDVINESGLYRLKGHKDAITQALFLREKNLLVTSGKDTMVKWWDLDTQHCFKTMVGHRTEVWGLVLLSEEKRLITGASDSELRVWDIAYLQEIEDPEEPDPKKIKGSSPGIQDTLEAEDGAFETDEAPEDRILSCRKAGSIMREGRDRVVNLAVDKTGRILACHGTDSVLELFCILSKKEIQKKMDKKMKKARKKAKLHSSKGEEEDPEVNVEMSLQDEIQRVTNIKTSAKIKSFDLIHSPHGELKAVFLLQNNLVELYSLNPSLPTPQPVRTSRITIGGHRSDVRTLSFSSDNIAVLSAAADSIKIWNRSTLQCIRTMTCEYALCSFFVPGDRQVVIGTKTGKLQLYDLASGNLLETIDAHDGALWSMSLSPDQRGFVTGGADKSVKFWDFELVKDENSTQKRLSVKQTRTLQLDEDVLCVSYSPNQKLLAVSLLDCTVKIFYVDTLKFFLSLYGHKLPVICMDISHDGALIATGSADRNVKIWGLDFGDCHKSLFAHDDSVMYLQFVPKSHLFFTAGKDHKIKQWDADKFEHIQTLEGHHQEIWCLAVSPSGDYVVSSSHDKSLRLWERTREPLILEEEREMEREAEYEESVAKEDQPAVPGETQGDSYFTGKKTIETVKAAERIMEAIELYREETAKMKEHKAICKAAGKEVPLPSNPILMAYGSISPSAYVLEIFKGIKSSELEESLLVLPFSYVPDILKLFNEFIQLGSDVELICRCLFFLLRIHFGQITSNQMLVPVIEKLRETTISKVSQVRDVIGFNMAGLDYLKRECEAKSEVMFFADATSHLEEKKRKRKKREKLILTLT
UniProt Q6PHR2, sequence (Q6PHR2 whole entry, looked up): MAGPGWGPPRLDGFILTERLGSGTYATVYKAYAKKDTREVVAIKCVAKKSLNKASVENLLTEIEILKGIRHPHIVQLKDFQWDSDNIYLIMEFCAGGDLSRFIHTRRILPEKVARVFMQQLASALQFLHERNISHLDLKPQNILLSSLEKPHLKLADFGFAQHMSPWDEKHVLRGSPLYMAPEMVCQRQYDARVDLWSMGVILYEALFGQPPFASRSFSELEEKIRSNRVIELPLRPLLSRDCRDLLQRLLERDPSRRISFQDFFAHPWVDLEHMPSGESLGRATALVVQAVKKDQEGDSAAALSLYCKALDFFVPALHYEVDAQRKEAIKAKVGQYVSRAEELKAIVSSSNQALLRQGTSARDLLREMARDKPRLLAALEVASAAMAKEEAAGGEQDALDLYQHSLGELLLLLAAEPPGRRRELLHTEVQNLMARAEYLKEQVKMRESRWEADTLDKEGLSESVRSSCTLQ
UniProt Q9BRT2, sequence (Q9BRT2 whole entry, looked up): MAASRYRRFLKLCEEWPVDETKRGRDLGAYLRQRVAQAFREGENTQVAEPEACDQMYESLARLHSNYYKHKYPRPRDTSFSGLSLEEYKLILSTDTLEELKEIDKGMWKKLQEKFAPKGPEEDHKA
UniProt Q9UN37, sequence (Q9UN37 whole entry, looked up): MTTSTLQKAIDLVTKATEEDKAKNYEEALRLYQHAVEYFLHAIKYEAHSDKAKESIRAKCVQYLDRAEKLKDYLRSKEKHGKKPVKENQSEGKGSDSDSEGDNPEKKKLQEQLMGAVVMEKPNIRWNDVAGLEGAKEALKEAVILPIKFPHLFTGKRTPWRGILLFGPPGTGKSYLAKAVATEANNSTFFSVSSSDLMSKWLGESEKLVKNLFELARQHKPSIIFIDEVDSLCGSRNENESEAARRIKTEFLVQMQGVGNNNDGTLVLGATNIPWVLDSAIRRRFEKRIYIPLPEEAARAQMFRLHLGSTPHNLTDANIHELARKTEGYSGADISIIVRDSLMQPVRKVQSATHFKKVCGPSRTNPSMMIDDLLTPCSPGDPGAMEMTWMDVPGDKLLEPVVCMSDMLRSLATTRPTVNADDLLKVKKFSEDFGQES
UniProt Q9BZI7, sequence (Q9BZI7 whole entry, looked up): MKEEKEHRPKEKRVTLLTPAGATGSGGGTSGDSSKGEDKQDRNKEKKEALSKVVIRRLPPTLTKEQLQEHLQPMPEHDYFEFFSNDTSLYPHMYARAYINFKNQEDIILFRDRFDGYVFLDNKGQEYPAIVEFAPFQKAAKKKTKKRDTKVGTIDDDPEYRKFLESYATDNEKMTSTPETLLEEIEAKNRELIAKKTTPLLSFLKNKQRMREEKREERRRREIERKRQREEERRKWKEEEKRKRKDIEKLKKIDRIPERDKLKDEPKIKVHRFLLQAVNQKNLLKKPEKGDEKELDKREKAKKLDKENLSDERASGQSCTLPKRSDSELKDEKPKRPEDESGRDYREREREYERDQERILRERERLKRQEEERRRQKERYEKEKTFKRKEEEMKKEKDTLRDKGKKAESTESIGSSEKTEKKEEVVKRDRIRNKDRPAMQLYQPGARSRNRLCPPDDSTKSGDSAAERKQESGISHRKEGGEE

log2 fold change, inactive:
WDR3 (UniProt Q9UNX4) 0.01, VANGL1 (UniProt Q8TAA9) -0.031, ZMYM1 (UniProt Q5SVZ6) -0.004, UTP3 (UniProt Q9NQZ2) -0.039, XPNPEP1 isoform 3 (UniProt Q9NQW7) -0.019, XPOT (UniProt O43592) 0.009, WDR77 (UniProt Q9BQA1) -0.01, USP22 (UniProt Q9UPT9) 0.001, WRB (UniProt O00258) -0.012, UPF3B (UniProt Q9BZI7) -0.043, VPS28 (UniProt Q9UK41) -0.043, VPS4A (UniProt Q9UN37) -0.013, USP16 (UniProt Q9Y5T5) -0.019, VRK2 (UniProt Q86Y07) 0.039, WDR6 (UniProt Q9NNW5) -0.025, USP34 (UniProt Q70CQ2) -0.012, XPO1 (UniProt O14980) -0.001, VAV3 isoform 4 (UniProt Q9UKW4) -0.115, UQCC2 (UniProt Q9BRT2) -0.06, USP3 (UniProt Q9Y6I4) 0.015, ULK3 isoform 4 (UniProt Q6PHR2) 0.046, ZDHHC18 (UniProt Q9NUE0) 0.009, UQCRC2 (UniProt P22695) 0.03, WDR7 (UniProt Q9Y4E6) 0.01, YLPM1 (UniProt P49750) 0.017, WAC (UniProt Q9BTA9) -0.014, UXT isoform 2 (UniProt Q9UBK9) -0.025, VAV1 (UniProt P15498) -0.027, VPS11 (UniProt Q9H270) 0.011, VPS39 (UniProt Q96JC1) -0.005

What follows are targets tested with c1cn2cc(-c3ccc4cn[nH]c4c3)nc(Nc3ccc(N4CCOCC4)cc3)c2n1 [entospletinib] in the same assay as above.
Procedure, shortened: as §1

log2 fold change, inactive:
WDR3 (UniProt Q9UNX4) -0.001, VANGL1 (UniProt Q8TAA9) -0.009, ZMYM1 (UniProt Q5SVZ6) 0.021, UTP3 (UniProt Q9NQZ2) 0.02, XPNPEP1 isoform 3 (UniProt Q9NQW7) 0.002, XPOT (UniProt O43592) 0.037, WDR77 (UniProt Q9BQA1) 0.006, USP22 (UniProt Q9UPT9) 0.059, WRB (UniProt O00258) 0.146, UPF3B (UniProt Q9BZI7) -0.049, VPS28 (UniProt Q9UK41) 0.033, VPS4A (UniProt Q9UN37) 0.038, USP16 (UniProt Q9Y5T5) -0.031, VRK2 (UniProt Q86Y07) -0.064, WDR6 (UniProt Q9NNW5) 0, USP34 (UniProt Q70CQ2) -0.005, XPO1 (UniProt O14980) 0.036, VAV3 isoform 4 (UniProt Q9UKW4) 0.295, UQCC2 (UniProt Q9BRT2) -0.039, USP3 (UniProt Q9Y6I4) -0.013, ULK3 isoform 4 (UniProt Q6PHR2) 0.273, ZDHHC18 (UniProt Q9NUE0) 0.034, UQCRC2 (UniProt P22695) 0.007, WDR7 (UniProt Q9Y4E6) -0.017, YLPM1 (UniProt P49750) -0.004, WAC (UniProt Q9BTA9) -0.046, UXT isoform 2 (UniProt Q9UBK9) 0.02, VAV1 (UniProt P15498) 0.004, VPS11 (UniProt Q9H270) -0.006, VPS39 (UniProt Q96JC1) 0.013
